# About 79,000 compounds went through this panel and 15% of them were active in at least one assay; those are over-represented in the sample as a whole. Values without a mark were called inactive. Active and inactive are the calls of the source. No stated cut-off is given here; in the data, active means growth inhibition above about 70%; inactive means the rest.
# Tests used:
# [1] = NCI Yeast Anticancer Drug Screen. Data for the rad50 strain (AID 155);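 further: 0% = growth of vehicle-only cultures of the same strain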; conditions: S. cerevisiae rad50 strain growth inhibition, active compounds read high
# In short: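 Genetically altered yeast (DNA repair pathway); compound treatment; growth inhibition vs vehicle ctrl.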
# [2] = NCI Yeast Anticancer Drug Screen. Data for the mec2-1 strain (AID 157); conditions: S. cerevisiae mec2-1 strain, active compounds read high
# In short: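 Each compound was tested on mec2-1 yeast, a strain altered in DNA damage repair or cell cycle control. Growth inhibition is reported relative to vehicle.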
# [3] = NCI Yeast Anticancer Drug Screen. Data for the sgs1 mgt1 strain (AID 161);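 further: 0% = growth of cultures given vehicle only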; conditions: S. cerevisiae sgs1 mgt1 strain, active compounds read high
# In short: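 Inhibition of yeast growth, normalised to vehicle-treated controls, is reported for a strain bearing genetic alterations in DNA damage repair.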
# [4] = NCI Yeast Anticancer Drug Screen. Data for the cln2 rad14 strain (AID 165);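 further: 0% = growth equal to vehicle treated cultures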; conditions: S. cerevisiae cln2 rad14 strain, active compounds read high
# In short: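 Test compounds were added to cln2 rad14 yeast cultures; inhibition of growth was then determined by comparison with vehicle treatment.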
# [5] = NCI Yeast Anticancer Drug Screen. Data for the bub3 strain (AID 167); conditions: S. cerevisiae bub3 mutant strain, active compounds read high
# In short: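 Yeast carrying a defined mutation is treated with each compound, and growth is compared with that of vehicle-exposed cells to give inhibition.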
# [6] = NCI Yeast Anticancer Drug Screen. Data for the mlh1 rad18 strain (AID 175); conditions: S. cerevisiae mlh1 rad18 strain growth inhibition, active compounds read high
# In short: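 Inhibition values reflect reduced growth of mutant yeast versus vehicle-treated controls following compound exposure; the mutations affect DNA damage repair.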
# [7] = at 5.0 µM (retest, dose inferred, filed as 0.5)
# [8] = at 50.0 µM (retest, dose inferred, filed as 5.0)
SMILES,"growth inhibition [1, 7]","growth inhibition [1, 8]",growth inhibition ([1]; at 50.0 µM),"growth inhibition [2, 7]","growth inhibition [2, 8]",growth inhibition ([2]; at 50.0 µM),"growth inhibition [3, 7]","growth inhibition [3, 8]",growth inhibition ([3]; at 50.0 µM),"growth inhibition [4, 7]","growth inhibition [4, 8]",growth inhibition ([4]; at 50.0 µM),"growth inhibition [5, 7]","growth inhibition [5, 8]",growth inhibition ([5]; at 50.0 µM),"growth inhibition [6, 7]","growth inhibition [6, 8]",growth inhibition ([6]; at 50.0 µM)
Oc1ccc2ccccc2c1CNc1ccc2ccccc2c1,8%,57%,95.9% (active),10%,15%,98.7% (active),11%,69%,98.8% (active),-1%,18%,97.8% (active),0%,60%,95.4% (active),12%,67%,98.5% (active)
CCCCCCCCC(N)CCCCCCCC,99% (active),98% (active),99% (active),100% (active),99% (active),99% (active),99% (active),99% (active),46%,96% (active),99% (active),98.8% (active),99% (active),98% (active),99.2% (active),99% (active),98% (active),99.5% (active)
CC(=O)CC1(O)C(=O)Nc2ccc(Br)cc21 (centres undefined),1%,-2%,39%,0%,-3%,6.3%,-2%,1%,10.8%,-3%,8%,60.1%,6%,2%,0.8%,-5%,-8%,5.25%
Oc1ccc(/C=N/NC(=S)NC2CC3CC2C2C=CCC32)c(O)c1 (centres undefined),46%,96% (active),87.8% (active),33%,97% (active),90.8% (active),49%,98% (active),92.5% (active),26%,98% (active),89.3% (active),28%,52%,90.3% (active),65%,96% (active),90% (active)
NC(=O)C(=CNc1nc(-c2ccc(Br)cc2)cs1)C(N)=O,-5%,92% (active),99.5% (active),-11%,98% (active),99.5% (active),-3%,92% (active),99.5% (active),-34%,94% (active),98.9% (active),-11%,99% (active),99.5% (active),-6%,98% (active),99.3% (active)
CCCC/C=C\CCCCCCCCCC1=C(O)C(=O)C=C(OC)C1=O,65%,83% (active),60.9%,64%,89% (active),69.6%,74% (active),91% (active),65.3%,40%,62%,42.5%,77% (active),86% (active),63%,71% (active),87% (active),57.7%
CC(=O)Oc1ccc(C(C)(C)CC(C)(C)C)cc1,-1%,62%,72.2% (active),-1%,41%,95.3% (active),-1%,26%,94.8% (active),-3%,42%,86.3% (active),0%,55%,85.8% (active),-1%,42%,89.5% (active)
CCCCCCCCCCC[N+](C)(C)CCCCCC[N+](C)(C)CCCCCCCCCCC,92% (active),98% (active),88.6% (active),97% (active),99% (active),91% (active),99% (active),99% (active),90.9% (active),96% (active),99% (active),90.3% (active),99% (active),100% (active),88.4% (active),97% (active),99% (active),90.2% (active)
CN1CCN(CC(C(=O)O)(c2ccccc2)c2ccccc2)CC1,-1%,2%,-1.85%,3%,-5%,5.05%,-3%,0%,-16.6%,4%,-1%,14.2%,0%,-5%,59.5%,-1%,-4%,-13.2%
CC(=O)OC1OC2C(NC(=O)OC(C)(C)C)C1CC2(OCc1ccccc1)OCc1ccccc1 (centres undefined),35%,35%,23.6%,25%,25%,-24.4%,29%,29%,-3.2%,8%,8%,9.6%,18%,18%,-12.8%,28%,28%,9%
NC(Cc1ccnnc1)C(=O)O (centres undefined),-10%,-5%,-8.6%,10%,-7%,-36.4%,-7%,-10%,-36.2%,-7%,-11%,29.1%,-13%,-9%,-22.9%,-16%,-17%,-14.9%
OCCN=Cc1cccs1,1%,3%,8.85%,-2%,5%,2.8%,-1%,2%,2.05%,0%,1%,13.7%,1%,2%,8.25%,-25%,5%,3.4%
CCCC1c2ccc(O)cc2CC1c1ccc(O)cc1 (centres undefined),-1%,99% (active),99.2% (active),-4%,99% (active),99.4% (active),-3%,99% (active),99.5% (active),11%,99% (active),52.4%,-1%,99% (active),98.7% (active),1%,99% (active),98.5% (active)
Fc1cccc2c1cc1ccc3cccc4ccc2c1c34,-1%,-11%,89.2% (active),0%,-6%,40.4%,-5%,-14%,83.5% (active),-3%,-4%,61.7%,0%,-6%,87.5% (active),-5%,-6%,91.2% (active)
CN(C)CCCC1(c2ccccc2)SC(C)(C)c2ccc(Cl)cc21 (centres undefined),-36%,28%,15.3%,-4%,7%,28.9%,0%,39%,44.2%,0%,0%,-9.75%,-2%,11%,19.3%,11%,56%,66%
CCN1/C(=C/C=C/C=C\C=C\c2sc3ccc4ccccc4c3[n+]2CC)Sc2ccc3ccccc3c21,28%,68%,49.2%,21%,80% (active),46.8%,25%,75% (active),47.6%,48%,65%,54%,34%,65%,30.4%,25%,73% (active),40.6%
O=C(C[n+]1ccccc1)c1ccc2ccc3ccc(Cl)cc3c2c1,4%,67%,59.1%,0%,26%,32%,3%,56%,35.5%,2%,39%,-90.4%,-2%,46%,2.15%,29%,82% (active),72.5% (active)
CC1(C)OC2OC(/C=C/[N+](=O)[O-])C3OC(C)(C)OC3C2O1 (centres undefined),20%,98% (active),8.25%,3%,98% (active),10.9%,-17%,97% (active),13.2%,17%,99% (active),5.45%,-9%,97% (active),4.75%,17%,97% (active),27.4%

# Source: PubChem BioAssay (NCI)
